These results are taken from PubChem BioAssay (NCI).

This is part of a sample that, as a whole, favours compounds with a hit. Of some 83,000 tested, about 20% had one in any assay.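 Note: values are percent growth. 100 is the growth of untreated cells, values between 100 and 0 indicate rising inhibition; between -100 and 0 indicates cell death.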 A number with no mark means an inactive call. Activity calls are given as the source filed them. How the source made its calls: active means growth percent below 10; inactive means the rest.

Test systems include HT29 colon; SNB-75 CNS; SNB-19 CNS; U251 CNS; PC-3 prostate; SK-MEL-5 melanoma; UACC-62 melanoma; LOX IMVI melanoma; SK-MEL-28 melanoma; SK-MEL-2 melanoma; SN12C renal; UO-31 renal; TK-10 renal; ACHN renal; CAKI-1 renal; A498 renal; CCRF-CEM leukemia; MOLT-4 leukemia; SR leukemia.
Holding throughout (experiment): NCI-60 one-dose screen, 48 h (100 = growth as untreated, 0 = no growth, -100 = all killed)
Holding throughout (settings): 10 µM

As to `CC/C(=C(/c1ccc(OCCN(C)C)cc1)c1ccc(OC(=O)CCC(=O)c2c(C)[nH]c(/C=C3\N=C(c4ccc[nH]4)C=C3OC)c2C)cc1)c1ccccc1`, the growth in the experiment with HT29 colon is 6.7% (active); with SNB-75 CNS, 28.3%; with SNB-19 CNS it was 72.7%; with U251 CNS it was 12.5%; in the experiment on PC-3 prostate, 19.3%; with SK-MEL-5 melanoma, 2.36% (active). Besides, the growth in the experiment on UACC-62 melanoma is -13.8% (active); in the experiment with LOX IMVI melanoma it was -45% (active); with SK-MEL-28 melanoma, 62.1%; with SK-MEL-2 melanoma, -11.4% (active); with SN12C renal, 35.9%; in the experiment with UO-31 renal it was 5.9% (active). Moreover, the growth was 21.7% in the experiment on TK-10 renal; 30.4% with ACHN renal; 18.8% in the experiment with CAKI-1 renal; 50.3% in the experiment with A498 renal; 6.12% (active) with CCRF-CEM leukemia; 3.77% (active) in the experiment on MOLT-4 leukemia. In addition, the growth in the experiment on SR leukemia was -21% (active).
With `N#Cc1ncc(-c2ccc(C(F)(F)F)cc2)c(NCc2cc(C(F)(F)F)cc(C(F)(F)F)c2)n1`, the growth was 9.29% (active) in the experiment with HT29 colon; 37.9% in the experiment with SNB-75 CNS; 29.8% in the experiment on SNB-19 CNS; 27.3% with U251 CNS; 1.54% (active) in the experiment on PC-3 prostate; 75.3% in the experiment on SK-MEL-5 melanoma. In addition, the growth in the experiment on UACC-62 melanoma is 19.4%; in the experiment on LOX IMVI melanoma, 14.9%; with SK-MEL-28 melanoma, 39.3%; with SK-MEL-2 melanoma it was -2.7% (active); with SN12C renal it was 21.8%; with UO-31 renal, 26.1%. Besides, the growth is 47.4% with TK-10 renal; 0.868% (active) in the experiment with ACHN renal; 17.9% in the experiment on CAKI-1 renal; 15.3% in the experiment on A498 renal; 10.5% in the experiment on CCRF-CEM leukemia; 21.9% in the experiment with MOLT-4 leukemia. Also, in the experiment on SR leukemia, the growth was 12.1%.
As for `COc1cc(Nc2ccnc(NCCNc3ccnc4cc(Cl)ccc34)n2)cc(OC)c1`, the growth in the experiment with HT29 colon is 1.76% (active); in the experiment on SNB-75 CNS it was 68.7%; with SNB-19 CNS it was 64.2%; in the experiment on U251 CNS it was 9.32% (active); in the experiment on PC-3 prostate it was 46.5%; in the experiment with SK-MEL-5 melanoma, -92.8% (active). Moreover, the growth was 51.1% in the experiment on UACC-62 melanoma; -37.2% (active) with LOX IMVI melanoma; -94.9% (active) in the experiment with SK-MEL-28 melanoma; 48.7% in the experiment on SK-MEL-2 melanoma; 52% in the experiment with SN12C renal; 37% in the experiment with UO-31 renal. Further, the growth was 48.3% in the experiment with TK-10 renal; 30.7% with ACHN renal; 40.8% in the experiment with CAKI-1 renal; 39.9% in the experiment with A498 renal; 15.3% in the experiment on MOLT-4 leukemia.
As to `O=C1/C(=C/c2ccc([N+](=O)[O-])o2)Oc2ccccc21`, the growth is -15.3% (active) with HT29 colon; 74.7% in the experiment with SNB-75 CNS; 89.4% with SNB-19 CNS; 47.5% with U251 CNS; 42.8% in the experiment with PC-3 prostate; 55.7% with SK-MEL-5 melanoma. For the same compound, the growth in the experiment on UACC-62 melanoma was -55% (active); with LOX IMVI melanoma, -60.7% (active); in the experiment on SK-MEL-28 melanoma, 21.5%; in the experiment on SK-MEL-2 melanoma it was 17.2%; in the experiment with SN12C renal it was -2.18% (active); in the experiment with UO-31 renal, -61.5% (active). Besides, the growth in the experiment with TK-10 renal was -55.8% (active); in the experiment on ACHN renal, -9.64% (active); with CAKI-1 renal it was -4.42% (active); with A498 renal, 70.3%; in the experiment with CCRF-CEM leukemia it was -1.87% (active); with SR leukemia it was 9.39% (active).
Take `CC/C(=C(/c1ccc(OCCN(C)C)cc1)c1ccc(OC(=O)CCCCCCCCC(=O)c2c(C)[nH]c(/C=C3\N=C(c4ccc[nH]4)C=C3OC)c2C)cc1)c1ccccc1`: the growth in the experiment on HT29 colon is 25.9%; in the experiment with SNB-75 CNS it was 64.7%; in the experiment on SNB-19 CNS it was 81.4%; with U251 CNS, 43.5%; in the experiment on PC-3 prostate it was 43%; in the experiment with SK-MEL-5 melanoma it was 29.3%. The growth was 51.2% in the experiment with UACC-62 melanoma; 20.8% in the experiment with LOX IMVI melanoma; 84.3% in the experiment on SK-MEL-28 melanoma; 95.6% in the experiment with SK-MEL-2 melanoma; 74.7% in the experiment on SN12C renal; 62.2% in the experiment with UO-31 renal. Moreover, the growth in the experiment with TK-10 renal was 98%; in the experiment on ACHN renal it was 87.6%; with CAKI-1 renal it was 47.1%; in the experiment on CCRF-CEM leukemia it was 23.5%; with MOLT-4 leukemia, 36.2%; with SR leukemia, 47.8%.
On to `COc1ccc(-c2nc3sc(-c4ccc(OC)cc4)c(-c4ccc(OC)cc4)n3c2/C=C/c2ccc(C(C)C)cc2)cc1`, for which the growth in the experiment with HT29 colon was 92.5%; with SNB-75 CNS it was 55.9%; in the experiment with SNB-19 CNS, 103%; with U251 CNS, 102%; in the experiment with PC-3 prostate, 79.4%; with SK-MEL-5 melanoma it was 99.9%. The growth in the experiment with UACC-62 melanoma was 86.9%; in the experiment on LOX IMVI melanoma, 98.6%; with SK-MEL-28 melanoma, 100%; in the experiment on SK-MEL-2 melanoma it was 84.3%; in the experiment with SN12C renal, 99.2%; in the experiment on UO-31 renal, 83.6%. Also, the growth with TK-10 renal is 97.7%; in the experiment on ACHN renal it was 97.9%; in the experiment with CAKI-1 renal, 82.2%; in the experiment on A498 renal it was 99.1%; with CCRF-CEM leukemia it was 96%; in the experiment on SR leukemia, 97.4%.
As to `O=C(Nc1cccc(-n2cc(-c3ccncc3)c(-c3cc(O)cc(Cl)c3)n2)c1)c1ccc(N2CCOCC2)c(C(F)(F)F)c1`, the growth in the experiment with HT29 colon is 16.9%; in the experiment with SNB-75 CNS it was 23.1%; with SNB-19 CNS, 12.1%; in the experiment with U251 CNS it was -9.64% (active); in the experiment on PC-3 prostate, 19.1%; with SK-MEL-5 melanoma, 32.2%. Also, the growth with UACC-62 melanoma is 10.8%; in the experiment with LOX IMVI melanoma it was -48.7% (active); in the experiment on SK-MEL-28 melanoma, -52.4% (active); in the experiment on SK-MEL-2 melanoma, 22.9%; in the experiment on SN12C renal it was 46.4%; in the experiment on UO-31 renal it was 3.98% (active). Besides, the growth in the experiment on TK-10 renal was 70.3%; in the experiment on ACHN renal it was 20.7%; with CAKI-1 renal, 14.8%; in the experiment on A498 renal it was 72.7%; in the experiment with CCRF-CEM leukemia it was 13.1%; in the experiment on MOLT-4 leukemia it was -29.7% (active). The growth with SR leukemia is -12.4% (active).
Turning to `O=C1/C(=C\c2ccc(F)cc2)CN(C(=O)c2ccc([N+](=O)[O-])cc2)C/C1=C\c1ccc(F)cc1`, the growth in the experiment on HT29 colon is -56.9% (active); in the experiment on SNB-75 CNS, 56.7%; in the experiment on SNB-19 CNS, 67.5%; with U251 CNS it was 9.03% (active); in the experiment on PC-3 prostate it was 28.6%; with SK-MEL-5 melanoma, 45.7%. The growth in the experiment on UACC-62 melanoma is 40.3%; in the experiment on LOX IMVI melanoma, -53.3% (active); in the experiment with SK-MEL-28 melanoma, 65.1%; in the experiment on SK-MEL-2 melanoma, 74.5%; with SN12C renal, 46.9%; in the experiment on UO-31 renal, 24.3%. Also, the growth with TK-10 renal is 87.3%; with ACHN renal it was 44.3%; in the experiment with CAKI-1 renal, 39.4%; in the experiment with A498 renal, 52%; with CCRF-CEM leukemia it was 7.75% (active); with MOLT-4 leukemia it was 27.2%. In addition, the growth in the experiment with SR leukemia is -19.3% (active).
